Reference: the supplement of paper PMC10849652
The full data set covers some 7,900 targets. This sample favours those with a hit. About 0.6% of all pairs of compound and target were hits. A number with no mark means an inactive call.

What was measured:
Test in all cases: log2 fold change, soluble protein after heating vs DMSO (PISA); higher = thermal stabilisation; K562 cells, 10 uM, 30 min; active = over 0.2 and 3.5 SD of the protein, either way, in both replicates (recomputed)
[1] = compound: CC1=C(C=C(C=C1)NC(=O)C2=CC(=CC=C2)N(C)C)NC(=O)C3=CC=C(C=C3)O
Procedure, shortened: (§1)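 For each measurement, 10 μM compound was applied for 30 min to K562 cells at 2×10^6 cells/mL. Aliquots were heated for 3 min across 48°C-58°C, pooled, and extracted in PBS with 0.5% NP-40 at 4°C; the supernatant after 21,000xg for 90 min was soluble protein. This was quantified by TMTpro 16plex LC-MS/MS with channel sums equalised, and thermal stability was reported relative to control samples from duplicates, on a log2 fold-change scale.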

[2] = compound: CC1=CC=C(C=C1)SC2=C3C=C(SC3=CN=C2)C(=O)N
Procedure, shortened: as §1

vemurafenib = compound: CCCS(=O)(=O)Nc1ccc(F)c(C(=O)c2c[nH]c3ncc(-c4ccc(Cl)cc4)cc23)c1F [vemurafenib]
Procedure, shortened: as §1

[3] = compound: CCCS(=O)(=O)Nc1ccc(F)c(C(=O)c2c[nH]c3ncc(Cl)cc23)c1F
Procedure, shortened: as §1

[4] = compound: CCCc1cc(C)[nH]c(=O)c1CNC(=O)c1cc(-c2ccnc(N3CCN(C)CC3)c2)cc2c1cnn2C(C)C
Procedure, shortened: as §1

givinostat = compound: CCN(CC)Cc1ccc2cc(COC(=O)Nc3ccc(C(=O)NO)cc3)ccc2c1 [givinostat]
Procedure, shortened: as §1

barasertib = compound: CCN(CCCOc1ccc2c(Nc3cc(CC(=O)Nc4cccc(F)c4)[nH]n3)ncnc2c1)CCOP(=O)(O)O [barasertib]
Procedure, shortened: as §1

[5] = compound: CC[C@@H]1C(=O)N(C)c2cnc(Nc3ccc(C(=O)NC4CCN(C)CC4)cc3OC)nc2N1C1CCCC1
Procedure, shortened: as §1

volasertib = compound: CC[C@@H]1C(=O)N(C)c2cnc(Nc3ccc(C(=O)N[C@H]4CC[C@H](N5CCN(CC6CC6)CC5)CC4)cc3OC)nc2N1C(C)C [volasertib]
Procedure, shortened: as §1

[6] = compound: CC[C@H](C)N1C=C(C2=C(C=C(C=C21)C3=CN=C(C=C3)N4CCNCC4)C(=O)NCC5=C(C=C(NC5=O)C)C)C
Procedure, shortened: as §1

[7] = compound: CCn1c(C(=O)N(C2CC2)C2CC2)cc2c3c(ncn3C)c(Nc3cc(C)n(C)n3)nc21
Procedure, shortened: as §1

[8] = compound: CCn1cc(-c2ccnc3[nH]c(-c4cccc(CN(C)C)c4)cc23)c(-c2ccc(NC(=O)N(C)C)cc2)n1
Procedure, shortened: as §1

[9] = compound: CN(C)CC(=O)Nc1ccc2[nH]c(=O)c3ccccc3c2c1
Procedure, shortened: as §1

rosiglitazone = compound: CN(CCOC1=CC=C(C=C1)C[C@H]2C(=O)NC(=O)S2)C3=CC=CC=N3 (racemic) [rosiglitazone]
Procedure, shortened: as §1

[10] = compound: CN1C2=C(C3=C1C(=O)N(N=C3)CC4=CC(=CC=C4)N)SC(=C2)S(=O)C
Procedure, shortened: as §1

[11] = compound: CN1CCC(CNc2ccc3ncc(-c4cccc(OC(F)(F)F)c4)n3n2)CC1
Procedure, shortened: as §1

[12] = compound: CC1=C(C=C(C=C1)NC(=O)C2=CC(=CC=C2)C(C)(C)C#N)NC3=CC4=C(C=C3)N=CN(C4=O)C
Procedure, shortened: as §1

[13] = compound: CC1=NC(=CC=C1)C2=C(N=C(N2)C(C)(C)C)C3=CC4=NC=CN=C4C=C3
Procedure, shortened: as §1

Nexturastat A = compound: CCCCN(Cc1ccc(C(=O)NO)cc1)C(=O)Nc1ccccc1 [Nexturastat A]
Procedure, shortened: as §1

epoxomicin = compound: CC[C@H](C)[C@@H](C(=O)N[C@@H]([C@@H](C)O)C(=O)N[C@@H](CC(C)C)C(=O)[C@]1(CO1)C)NC(=O)[C@H]([C@@H](C)CC)N(C)C(=O)C [epoxomicin]
Procedure, shortened: as §1

Sequence of UniProt O75056 (O75056 whole entry, looked up): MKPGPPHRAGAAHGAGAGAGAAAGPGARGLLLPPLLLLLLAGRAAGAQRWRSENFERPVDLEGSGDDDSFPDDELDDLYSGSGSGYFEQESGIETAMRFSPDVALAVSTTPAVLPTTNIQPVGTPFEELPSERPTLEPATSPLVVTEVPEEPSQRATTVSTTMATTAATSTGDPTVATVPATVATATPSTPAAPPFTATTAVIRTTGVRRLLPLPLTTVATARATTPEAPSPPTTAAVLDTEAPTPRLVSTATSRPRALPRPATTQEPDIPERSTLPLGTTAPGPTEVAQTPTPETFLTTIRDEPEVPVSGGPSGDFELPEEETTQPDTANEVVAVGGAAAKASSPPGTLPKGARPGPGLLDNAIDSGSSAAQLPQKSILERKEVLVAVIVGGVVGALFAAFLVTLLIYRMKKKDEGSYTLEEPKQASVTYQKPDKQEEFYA
Sequence of UniProt P43003 (P43003 whole entry, looked up): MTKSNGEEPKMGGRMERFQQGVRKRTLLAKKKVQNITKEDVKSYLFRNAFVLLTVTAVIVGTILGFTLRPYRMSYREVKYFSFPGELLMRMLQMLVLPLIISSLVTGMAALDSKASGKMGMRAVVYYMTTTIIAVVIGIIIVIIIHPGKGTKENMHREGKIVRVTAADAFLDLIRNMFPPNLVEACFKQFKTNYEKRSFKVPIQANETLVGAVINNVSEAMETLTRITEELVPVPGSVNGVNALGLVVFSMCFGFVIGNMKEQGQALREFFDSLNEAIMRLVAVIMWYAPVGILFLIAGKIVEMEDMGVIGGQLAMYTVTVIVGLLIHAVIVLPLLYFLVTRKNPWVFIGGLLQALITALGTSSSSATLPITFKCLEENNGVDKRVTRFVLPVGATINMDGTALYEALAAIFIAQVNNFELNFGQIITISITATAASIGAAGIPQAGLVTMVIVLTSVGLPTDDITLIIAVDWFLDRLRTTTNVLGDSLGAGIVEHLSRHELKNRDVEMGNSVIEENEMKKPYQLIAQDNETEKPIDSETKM
Sequence of UniProt Q99496 (Q99496 whole entry, looked up): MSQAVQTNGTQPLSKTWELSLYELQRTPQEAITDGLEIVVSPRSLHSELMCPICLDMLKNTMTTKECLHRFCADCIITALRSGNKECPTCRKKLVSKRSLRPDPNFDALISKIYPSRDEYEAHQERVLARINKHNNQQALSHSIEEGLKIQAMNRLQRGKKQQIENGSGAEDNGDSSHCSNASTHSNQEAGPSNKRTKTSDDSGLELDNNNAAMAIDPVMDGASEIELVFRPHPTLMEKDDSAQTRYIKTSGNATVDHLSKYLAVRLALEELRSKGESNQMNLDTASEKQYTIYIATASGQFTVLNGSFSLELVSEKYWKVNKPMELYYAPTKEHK
Sequence of UniProt Q9BY78 (Q9BY78 whole entry, looked up): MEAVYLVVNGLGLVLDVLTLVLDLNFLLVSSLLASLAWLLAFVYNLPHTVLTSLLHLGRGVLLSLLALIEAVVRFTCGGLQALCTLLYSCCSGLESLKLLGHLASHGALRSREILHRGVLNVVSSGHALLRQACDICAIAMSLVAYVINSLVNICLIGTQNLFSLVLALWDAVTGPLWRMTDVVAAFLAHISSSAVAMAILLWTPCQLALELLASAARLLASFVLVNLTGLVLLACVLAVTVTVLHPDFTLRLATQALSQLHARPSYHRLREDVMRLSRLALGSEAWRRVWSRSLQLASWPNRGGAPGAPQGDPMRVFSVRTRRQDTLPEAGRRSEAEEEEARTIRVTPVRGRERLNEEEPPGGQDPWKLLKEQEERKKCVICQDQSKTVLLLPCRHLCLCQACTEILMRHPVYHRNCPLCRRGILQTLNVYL
Sequence of UniProt O00560 (O00560 whole entry, looked up): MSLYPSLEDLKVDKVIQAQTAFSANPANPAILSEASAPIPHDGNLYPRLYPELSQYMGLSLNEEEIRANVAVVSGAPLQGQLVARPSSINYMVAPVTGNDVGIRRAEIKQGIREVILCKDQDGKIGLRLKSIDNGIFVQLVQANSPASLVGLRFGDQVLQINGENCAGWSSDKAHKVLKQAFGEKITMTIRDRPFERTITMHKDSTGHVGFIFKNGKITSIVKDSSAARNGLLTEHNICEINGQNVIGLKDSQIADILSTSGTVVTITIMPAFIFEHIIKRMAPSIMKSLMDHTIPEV
Sequence of UniProt A1X283 (A1X283 whole entry, looked up): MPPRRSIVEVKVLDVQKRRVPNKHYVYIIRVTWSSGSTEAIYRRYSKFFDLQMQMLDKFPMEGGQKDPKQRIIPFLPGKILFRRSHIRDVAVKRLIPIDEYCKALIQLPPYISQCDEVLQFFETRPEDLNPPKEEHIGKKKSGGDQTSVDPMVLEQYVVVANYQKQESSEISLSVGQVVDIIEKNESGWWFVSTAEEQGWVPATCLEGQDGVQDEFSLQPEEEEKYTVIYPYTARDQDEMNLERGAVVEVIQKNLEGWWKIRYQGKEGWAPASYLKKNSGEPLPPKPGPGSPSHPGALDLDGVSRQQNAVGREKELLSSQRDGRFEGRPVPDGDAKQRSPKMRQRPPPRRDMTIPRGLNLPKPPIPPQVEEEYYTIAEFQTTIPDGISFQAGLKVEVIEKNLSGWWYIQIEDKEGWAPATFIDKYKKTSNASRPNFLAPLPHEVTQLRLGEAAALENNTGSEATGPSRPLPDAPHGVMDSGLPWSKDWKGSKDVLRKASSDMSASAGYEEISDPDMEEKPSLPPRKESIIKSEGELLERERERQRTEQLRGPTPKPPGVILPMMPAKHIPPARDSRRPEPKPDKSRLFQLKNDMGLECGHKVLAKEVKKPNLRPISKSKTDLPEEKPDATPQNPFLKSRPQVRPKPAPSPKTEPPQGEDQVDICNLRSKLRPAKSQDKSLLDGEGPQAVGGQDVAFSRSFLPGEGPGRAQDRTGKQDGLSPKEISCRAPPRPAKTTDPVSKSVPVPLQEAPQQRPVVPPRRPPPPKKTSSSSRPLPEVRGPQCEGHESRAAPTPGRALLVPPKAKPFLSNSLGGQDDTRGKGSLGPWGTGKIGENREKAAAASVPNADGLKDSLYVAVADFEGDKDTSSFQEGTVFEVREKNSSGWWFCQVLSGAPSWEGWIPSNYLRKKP
Sequence of UniProt Q96LZ7 (Q96LZ7 whole entry, looked up): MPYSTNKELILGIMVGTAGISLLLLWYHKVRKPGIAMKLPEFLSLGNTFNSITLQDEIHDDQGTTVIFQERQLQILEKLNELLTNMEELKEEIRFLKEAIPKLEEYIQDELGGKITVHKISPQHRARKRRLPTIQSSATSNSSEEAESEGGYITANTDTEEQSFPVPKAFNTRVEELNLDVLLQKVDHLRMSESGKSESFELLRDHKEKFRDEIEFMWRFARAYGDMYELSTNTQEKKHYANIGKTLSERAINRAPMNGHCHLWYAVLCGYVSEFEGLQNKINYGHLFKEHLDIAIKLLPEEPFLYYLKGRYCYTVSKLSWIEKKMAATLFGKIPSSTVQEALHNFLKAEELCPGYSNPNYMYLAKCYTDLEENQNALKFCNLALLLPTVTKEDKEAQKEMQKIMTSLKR
Sequence of UniProt Q13796 (Q13796 whole entry, looked up): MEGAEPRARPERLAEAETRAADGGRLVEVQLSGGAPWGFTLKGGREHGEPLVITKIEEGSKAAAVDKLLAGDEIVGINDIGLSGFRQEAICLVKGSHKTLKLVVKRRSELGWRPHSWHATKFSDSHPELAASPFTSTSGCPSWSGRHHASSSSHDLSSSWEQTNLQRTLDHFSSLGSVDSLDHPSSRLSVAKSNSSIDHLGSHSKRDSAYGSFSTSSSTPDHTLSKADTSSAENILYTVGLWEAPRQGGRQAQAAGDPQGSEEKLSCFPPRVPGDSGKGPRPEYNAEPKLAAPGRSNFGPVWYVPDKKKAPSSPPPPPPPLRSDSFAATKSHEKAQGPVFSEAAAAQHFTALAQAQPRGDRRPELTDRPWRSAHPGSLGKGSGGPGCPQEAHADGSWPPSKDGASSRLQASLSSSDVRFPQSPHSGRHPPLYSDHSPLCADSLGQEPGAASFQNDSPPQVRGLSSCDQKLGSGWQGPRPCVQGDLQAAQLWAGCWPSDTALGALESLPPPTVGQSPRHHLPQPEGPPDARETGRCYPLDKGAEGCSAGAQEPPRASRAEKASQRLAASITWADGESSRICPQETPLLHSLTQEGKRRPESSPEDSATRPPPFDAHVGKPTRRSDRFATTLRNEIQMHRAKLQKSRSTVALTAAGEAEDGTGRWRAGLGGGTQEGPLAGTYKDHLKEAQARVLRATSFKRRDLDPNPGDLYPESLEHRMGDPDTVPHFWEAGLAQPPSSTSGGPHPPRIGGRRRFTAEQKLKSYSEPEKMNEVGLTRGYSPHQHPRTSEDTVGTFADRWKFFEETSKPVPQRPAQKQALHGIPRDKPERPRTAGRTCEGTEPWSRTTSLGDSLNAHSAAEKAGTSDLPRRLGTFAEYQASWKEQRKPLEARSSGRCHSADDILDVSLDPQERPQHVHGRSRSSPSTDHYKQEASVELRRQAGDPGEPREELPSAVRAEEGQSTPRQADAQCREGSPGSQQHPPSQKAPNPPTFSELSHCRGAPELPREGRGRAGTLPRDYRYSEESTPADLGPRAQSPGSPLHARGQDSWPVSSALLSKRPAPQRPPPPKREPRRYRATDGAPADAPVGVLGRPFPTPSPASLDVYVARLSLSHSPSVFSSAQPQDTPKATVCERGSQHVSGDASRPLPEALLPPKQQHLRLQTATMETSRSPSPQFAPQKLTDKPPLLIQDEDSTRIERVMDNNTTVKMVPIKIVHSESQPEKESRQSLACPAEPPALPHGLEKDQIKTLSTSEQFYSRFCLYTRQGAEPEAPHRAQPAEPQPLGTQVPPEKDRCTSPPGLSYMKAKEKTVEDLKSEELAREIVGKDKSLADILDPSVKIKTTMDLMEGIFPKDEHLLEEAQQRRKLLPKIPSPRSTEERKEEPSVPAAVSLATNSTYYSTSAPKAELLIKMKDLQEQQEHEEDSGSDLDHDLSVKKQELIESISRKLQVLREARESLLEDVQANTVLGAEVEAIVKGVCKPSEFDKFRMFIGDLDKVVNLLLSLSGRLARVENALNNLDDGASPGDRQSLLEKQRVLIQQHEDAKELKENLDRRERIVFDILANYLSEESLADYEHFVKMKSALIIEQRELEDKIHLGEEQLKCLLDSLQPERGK

Target | log2 fold change [1] | log2 fold change [2] | log2 fold change (vemurafenib) | log2 fold change [3] | log2 fold change [4] | log2 fold change (givinostat) | log2 fold change (barasertib) | log2 fold change [5] | log2 fold change (volasertib) | log2 fold change [6] | log2 fold change [7] | log2 fold change [8] | log2 fold change [9] | log2 fold change (rosiglitazone) | log2 fold change [10] | log2 fold change [11] | log2 fold change [12] | log2 fold change [13] | log2 fold change (Nexturastat A) | log2 fold change (epoxomicin)
RAB3D (UniProt O95716) | 0.074 | 0.036 | -0.113 | 0.094 | 0.032 | -0.08 | 0.034 | 0.039 | 0.025 | 0.097 | 0.067 | 0.041 | -0.098 | -0.013 | 0.103 | 0.129 |  |  |  | 
SDHAF4 (UniProt Q5VUM1) |  | 0.053 |  | -0.065 | -0.035 | 0.368 (active) | -0.018 | 0.013 | 0.075 | -0.045 | 0.162 |  |  | 0.048 | -0.014 |  | -0.066 | 0.022 | -0.039 | -0.066
RBMY1E (UniProt A6NEQ0) | 0.009 | 0.183 |  | 0.082 | -0.023 | 0.059 | 0.135 | -0.068 | -0.236 | -0.034 | -0.134 | 0.084 |  | -0.058 |  | -0.199 |  | 0.075 |  | 
RAPGEF4 (UniProt Q8WZA2) |  |  | -0.267 |  | -0.203 | 0.248 | 0.041 | -0.13 |  |  | -0.136 |  | -0.011 | 0.065 | -0.036 |  | -0.046 | -0.235 | 0.245 | -0.038
SEMG2 (UniProt Q02383) |  |  |  |  | -0.097 |  | 0.015 | 0.043 |  | 0.15 |  | 0.035 |  | 0.049 |  | 0.058 | -0.038 |  | -0.062 | 0.06
RAP2C (UniProt Q9Y3L5) | 0.052 | -0.03 | 0.066 | -0.13 | -0.052 | -0.044 | -0.031 | 0.02 | 0.05 | 0.042 | 0.054 | 0.097 | 0.052 | -0.045 | -0.105 | 0.173 | -0.064 |  | 0 | 0.172
SHROOM2 (UniProt Q13796) |  | 0.011 | -0.078 | -0.179 | -0.207 | 0.238 | 0.071 | 0.027 | 0.068 | -0.243 | -0.203 | -0.072 | -0.021 | 0.058 | -0.103 | -0.094 | -0.104 | -0.206 | 0.763 (active) | -0.136
RMDN2 isoform 2 (UniProt Q96LZ7) | -0.022 |  | 0.217 |  | -0.196 |  |  |  |  | 0.068 |  |  | -0.167 |  |  |  |  | -0.127 |  | 
SLC12A5 (UniProt Q9H2X9) |  | 0.108 | -0.105 | 0.081 | -0.018 | 0.016 | -0.004 | -0.007 | -0.033 |  | 0.002 |  | -0.013 | -0.022 | 0.316 |  | 0.074 | 0.198 | 0.001 | -0.162
RPS19 (UniProt M0R2L9) |  | -0.169 |  | -0.98 | 0.113 |  |  |  | 0.492 | -0.256 |  |  |  |  |  |  |  |  |  | 
SDCBP isoform 2 (UniProt O00560) | -0.058 | 0.004 |  | 0.076 | -0.048 | -0.008 | 0.046 | -0.015 | -0.221 | -0.021 | -0.068 | -0.234 |  | 0.105 | -0.196 | -0.208 | 0.06 |  | 0.149 | 0.056
RPS3 (UniProt E9PJN9) | 0.125 |  |  |  |  |  |  | 0.098 |  |  |  | -0.125 |  |  | 0.088 | 0.089 |  |  |  | 
SDC3 (UniProt O75056) |  |  | 0.073 |  |  |  |  | 0.223 |  | 0.067 |  | -0.401 | 0.006 |  | -0.017 | 0.632 | 0.091 |  | 0.016 | 0.005
RNF2 (UniProt Q99496) |  | 0.051 | -0.066 | 0.061 | 0.07 | -0.04 | -0.002 | -0.045 | -0.169 | -0.307 (active) | 0.1 | 0.012 | 0.007 | 0.036 | 0.063 | -0.03 | 0.155 | 0.022 | 0.024 | 0.168
SF3B5 (UniProt Q9BWJ5) |  | 0.072 | -0.055 | -0.027 | -0.009 | 0.129 | -0.12 | 0.089 | -0.14 | -0.057 | 0.042 | 0.035 | 0.006 | -0.044 | 0.082 | 0.035 | 0.003 | 0.111 | 0.042 | 0.426 (active)
RPS6KA5 (UniProt O75582) | -0.039 | 0.029 |  | 0.121 | 0.237 | 0.025 |  | 0.024 | -0.529 |  | -0.127 |  |  |  |  |  |  | -0.017 | 0.013 | 0.048
RNF26 (UniProt Q9BY78) | 0.012 |  | 0.281 |  |  |  | 0.124 |  |  |  |  | 0.077 | 0.017 | -0.131 |  | -1.04 (active) |  |  |  | 
RICTOR isoform 3 (UniProt Q6R327) |  | 0.074 |  | 0.018 |  | -0.057 |  | -0.271 | -0.758 (active) | -0.033 | -0.585 | -0.083 |  |  | 0.265 | -0.169 | -0.09 |  | 0.25 | 0.064
SEPTIN5 (UniProt G3XAH0) | -0.046 | 0.04 | 0.058 | 0.023 | -0.009 | 0.014 | 0.002 |  | 0.097 | 0.074 | -0.021 | 0.211 | 0.011 | 0.056 | -0.079 | 0.075 | -0.002 |  | -0.255 (active) | 0.049
RABGAP1L isoform 5 (UniProt Q5R372) |  | -0.047 |  | -0.016 | -0.197 | -0.013 | 0 |  | 0.01 | 0.074 | 0.017 |  |  | 0.046 | 0.059 |  | -0.106 | -0.055 | -0.009 | -0.085
SH3PXD2B (UniProt A1X283) |  |  | -0.145 |  | 0.187 | -0.548 (active) | 0.043 | -2.01 (active) |  | -0.068 | 0.014 | 0.097 | -0.019 | -0.008 |  | -1.2 (active) | -0.029 |  | -0.052 | 0.048
RNF220 isoform 3 (UniProt Q5VTB9) |  | 0.385 |  | 0.201 |  | -0.059 |  |  | -0.31 |  | -0.001 |  |  |  |  |  |  |  |  | 
RPS3A (UniProt D6R9B6) |  |  |  |  |  |  |  |  |  |  |  |  |  |  | 0.247 |  | -0.199 |  |  | 
SLC1A3 (UniProt P43003) | -0.047 | 0.043 | -0.043 | -0.095 | -0.127 | -0.1 | -0.01 | -0.065 | 0.003 | 0.018 | 0.037 | -0.101 | -0.048 | -0.021 | -0.286 | 0.254 |  |  | -0.099 | 0.087
